# Laboratory results published in PMC8384837, “Expanding the binding specificity for RNA recognition by a PUF domain”.
# What was measured:
# Experiment in all cases: yeast three-hybrid, YBZ-1, SC-Leu-His + 0.5 mM 3-AT, 4 days
# Settings in all cases: tags: N-Gal4 AD-HA kept; label: inside an RPR1-promoter hybrid RNA with tandem MS2 sites; ssRNA
# PUM1 PUF domain R1-KDS = PUM1 PUF domain R1-KDS (Homo sapiens, UniProt Q14671 828-1176, S863K;R864D;Q867S)
# Procedure, shortened: (§1)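 Pumilio-1 PUF domain libraries, randomized at the three base-contacting residues of each repeat, were co-expressed with matching RNA elements from a centromeric plasmid in strain YBZ-1, which carries a LexA–MS2 coat fusion and a HIS3 reporter. Transformants grew for four days on SC-Leu (input) or on SC-Leu-His + 0.5 mM 3-AT (selection), and the repeat regions were PCR-amplified and Illumina-sequenced. The interaction score is the log change in variant frequency from input to selection. That logarithm is base 2, with a pseudocount of 1 where a variant was absent.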
# PUM1 PUF domain R1-SPR = PUM1 PUF domain R1-SPR (Homo sapiens, UniProt Q14671 828-1176, R864P;Q867R)
# Procedure, shortened: as §1
# PUM1 PUF domain R1-RVT = PUM1 PUF domain R1-RVT (Homo sapiens, UniProt Q14671 828-1176, S863R;R864V;Q867T)
# Procedure, shortened: as §1
# PUM1 PUF domain R8-RWD = PUM1 PUF domain R8-RWD (Homo sapiens, UniProt Q14671 828-1176, N1122R;Y1123W;Q1126D)
# PUM1 PUF domain R8-RWD, sequence (Q14671 828-1176 N1122R/Y1123W/Q1126D): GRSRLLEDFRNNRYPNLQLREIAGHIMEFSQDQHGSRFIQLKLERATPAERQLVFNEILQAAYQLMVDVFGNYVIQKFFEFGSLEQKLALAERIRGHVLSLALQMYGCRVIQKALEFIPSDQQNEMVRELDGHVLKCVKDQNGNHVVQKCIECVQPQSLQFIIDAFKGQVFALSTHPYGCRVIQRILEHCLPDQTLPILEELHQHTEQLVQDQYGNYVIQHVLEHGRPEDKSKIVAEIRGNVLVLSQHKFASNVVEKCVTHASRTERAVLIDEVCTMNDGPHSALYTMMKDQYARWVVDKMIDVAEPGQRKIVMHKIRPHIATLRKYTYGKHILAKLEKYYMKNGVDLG
# Procedure, shortened: as §1
# PUM1 PUF domain R5-RQI = PUM1 PUF domain R5-RQI (Homo sapiens, UniProt Q14671 828-1176, C1007R;R1008Q;Q1011I)
# PUM1 PUF domain R5-RQI, sequence (Q14671 828-1176 C1007R/R1008Q/Q1011I): as the sequence (Q14671 828-1176 N1122R/Y1123W/Q1126D) above, with C180R, R181Q, Q184I, R295N, W296Y, D299Q counted along it
# Procedure, shortened: as §1
# PUM1 PUF domain R5-KAE = PUM1 PUF domain R5-KAE (Homo sapiens, UniProt Q14671 828-1176, C1007K;R1008A;Q1011E)
# PUM1 PUF domain R5-KAE, sequence (Q14671 828-1176 C1007K/R1008A/Q1011E): as the sequence (Q14671 828-1176 N1122R/Y1123W/Q1126D) above, with C180K, R181A, Q184E, R295N, W296Y, D299Q counted along it
# Procedure, shortened: as §1
# PUM1 PUF domain R3-LWE = PUM1 PUF domain R3-LWE (Homo sapiens, UniProt Q14671 828-1176, C935L;R936W;Q939E)
# PUM1 PUF domain R3-LWE, sequence (Q14671 828-1176 C935L/R936W/Q939E): as the sequence (Q14671 828-1176 N1122R/Y1123W/Q1126D) above, with C108L, R109W, Q112E, R295N, W296Y, D299Q counted along it
# Procedure, shortened: as §1
# PUM1 PUF domain R3-LFG = PUM1 PUF domain R3-LFG (Homo sapiens, UniProt Q14671 828-1176, C935L;R936F;Q939G)
# Procedure, shortened: as §1
# PUM1 PUF domain R4-PFK = PUM1 PUF domain R4-PFK (Homo sapiens, UniProt Q14671 828-1176, N971P;H972F;Q975K)
# PUM1 PUF domain R4-PFK, sequence (Q14671 828-1176 N971P/H972F/Q975K): as the sequence (Q14671 828-1176 N1122R/Y1123W/Q1126D) above, with N144P, H145F, Q148K, R295N, W296Y, D299Q counted along it
# Procedure, shortened: as §1
# PUM1 PUF domain R5-MPR = PUM1 PUF domain R5-MPR (Homo sapiens, UniProt Q14671 828-1176, C1007M;R1008P;Q1011R)
# PUM1 PUF domain R5-MPR, sequence (Q14671 828-1176 C1007M/R1008P/Q1011R): as the sequence (Q14671 828-1176 N1122R/Y1123W/Q1126D) above, with C180M, R181P, Q184R, R295N, W296Y, D299Q counted along it
# Procedure, shortened: as §1
# PUM1 PUF domain R8-PWH = PUM1 PUF domain R8-PWH (Homo sapiens, UniProt Q14671 828-1176, N1122P;Y1123W;Q1126H)
# Procedure, shortened: as §1
# PUM1 PUF domain R4-GNC = PUM1 PUF domain R4-GNC (Homo sapiens, UniProt Q14671 828-1176, N971G;H972N;Q975C)
# Procedure, shortened: as §1
# PUM1 PUF domain R4-PHK = PUM1 PUF domain R4-PHK (Homo sapiens, UniProt Q14671 828-1176, N971P;Q975K)
# PUM1 PUF domain R4-PHK, sequence (Q14671 828-1176 N971P/Q975K): as the sequence (Q14671 828-1176 N1122R/Y1123W/Q1126D) above, with N144P, Q148K, R295N, W296Y, D299Q counted along it
# Procedure, shortened: as §1
# PUM1 PUF domain R4-APR = PUM1 PUF domain R4-APR (Homo sapiens, UniProt Q14671 828-1176, N971A;H972P;Q975R)
# PUM1 PUF domain R4-APR, sequence (Q14671 828-1176 N971A/H972P/Q975R): as the sequence (Q14671 828-1176 N1122R/Y1123W/Q1126D) above, with N144A, H145P, Q148R, R295N, W296Y, D299Q counted along it
# Procedure, shortened: as §1
# PUM1 PUF domain R3-RER = PUM1 PUF domain R3-RER (Homo sapiens, UniProt Q14671 828-1176, C935R;R936E;Q939R)
# PUM1 PUF domain R3-RER, sequence (Q14671 828-1176 C935R/R936E/Q939R): as the sequence (Q14671 828-1176 N1122R/Y1123W/Q1126D) above, with C108R, R109E, Q112R, R295N, W296Y, D299Q counted along it
# Procedure, shortened: as §1
# PUM1 PUF domain R5-DKQ = PUM1 PUF domain R5-DKQ (Homo sapiens, UniProt Q14671 828-1176, C1007D;R1008K)
# Procedure, shortened: as §1
# PUM1 PUF domain R5-FRC = PUM1 PUF domain R5-FRC (Homo sapiens, UniProt Q14671 828-1176, C1007F;Q1011C)
# Procedure, shortened: as §1
# PUM1 PUF domain R5-KQD = PUM1 PUF domain R5-KQD (Homo sapiens, UniProt Q14671 828-1176, C1007K;R1008Q;Q1011D)
# Procedure, shortened: as §1
# PUM1 PUF domain R1-KNS = PUM1 PUF domain R1-KNS (Homo sapiens, UniProt Q14671 828-1176, S863K;R864N;Q867S)
# Procedure, shortened: as §1
# PUM1 PUF domain R7-EHG = PUM1 PUF domain R7-EHG (Homo sapiens, UniProt Q14671 828-1176, S1079E;N1080H;E1083G)
# Procedure, shortened: as §1
# PUM1 PUF domain R1-KDS, sequence (Q14671 828-1176 S863K/R864D/Q867S): as the sequence (Q14671 828-1176 N1122R/Y1123W/Q1126D) above, with S36K, R37D, Q40S, R295N, W296Y, D299Q counted along it
sequence,measurement,setting,value
GGCUAGAACUAGUGGAUCCCCCGGCGCCCGGCGGCUCGAGCCCGGGUAAGUGUAAAUCGUCUGCAUGCCGCCGGGCGCCAUGCCUGCAGGUCGACUCUAGAAAACAUG,binding signal,PUM1 PUF domain R1-KDS,2.96 log2 enrichment (interaction score)
same,binding signal,PUM1 PUF domain R1-SPR,2.62 log2 enrichment (interaction score)
same,binding signal,PUM1 PUF domain R1-RVT,5.15 log2 enrichment (interaction score)
GGCUAGAACUAGUGGAUCCCCCGGCGCCCGGCGGCUCGAGCCCGGGUAAGCGUAAAUAGUCUGCAUGCCGCCGGGCGCCAUGCCUGCAGGUCGACUCUAGAAAACAUG,binding signal,PUM1 PUF domain R8-RWD,2.45 log2 enrichment (interaction score)
GGCUAGAACUAGUGGAUCCCCCGGCGCCCGGCGGCUCGAGCCCGGGUAAGUGUUAAUAGUCUGCAUGCCGCCGGGCGCCAUGCCUGCAGGUCGACUCUAGAAAACAUG,binding signal,PUM1 PUF domain R5-RQI,4.62 log2 enrichment (interaction score)
same,binding signal,PUM1 PUF domain R5-KAE,2.99 log2 enrichment (interaction score)
GGCUAGAACUAGUGGAUCCCCCGGCGCCCGGCGGCUCGAGCCCGGGUAAGUGUAAGUAGUCUGCAUGCCGCCGGGCGCCAUGCCUGCAGGUCGACUCUAGAAAACAUG,binding signal,PUM1 PUF domain R3-LWE,5.48 log2 enrichment (interaction score)
same,binding signal,PUM1 PUF domain R3-LFG,4.75 log2 enrichment (interaction score)
GGCUAGAACUAGUGGAUCCCCCGGCGCCCGGCGGCUCGAGCCCGGGUAAGUGUAAAUAGUCUGCAUGCCGCCGGGCGCCAUGCCUGCAGGUCGACUCUAGAAAACAUG,binding signal,PUM1 PUF domain R4-PFK,4.17 log2 enrichment (interaction score)
same,binding signal,PUM1 PUF domain R3-LWE,3.37 log2 enrichment (interaction score)
same,binding signal,PUM1 PUF domain R5-MPR,1.45 log2 enrichment (interaction score)
same,binding signal,PUM1 PUF domain R8-RWD,2.26 log2 enrichment (interaction score)
same,binding signal,PUM1 PUF domain R8-PWH,2.69 log2 enrichment (interaction score)
same,binding signal,PUM1 PUF domain R4-GNC,1.09 log2 enrichment (interaction score)
same,binding signal,PUM1 PUF domain R3-LFG,1.41 log2 enrichment (interaction score)
GGCUAGAACUAGUGGAUCCCCCGGCGCCCGGCGGCUCGAGCCCGGGUAAGUGUACAUAGUCUGCAUGCCGCCGGGCGCCAUGCCUGCAGGUCGACUCUAGAAAACAUG,binding signal,PUM1 PUF domain R4-PFK,4.33 log2 enrichment (interaction score)
same,binding signal,PUM1 PUF domain R4-PHK,3.9 log2 enrichment (interaction score)
same,binding signal,PUM1 PUF domain R4-APR,2.91 log2 enrichment (interaction score)
same,binding signal,PUM1 PUF domain R4-GNC,3.28 log2 enrichment (interaction score)
GGCUAGAACUAGUGGAUCCCCCGGCGCCCGGCGGCUCGAGCCCGGGUAAGUGUAAUUAGUCUGCAUGCCGCCGGGCGCCAUGCCUGCAGGUCGACUCUAGAAAACAUG,binding signal,PUM1 PUF domain R3-LWE,1.78 log2 enrichment (interaction score)
same,binding signal,PUM1 PUF domain R3-RER,4.06 log2 enrichment (interaction score)
same,binding signal,PUM1 PUF domain R3-LFG,1.87 log2 enrichment (interaction score)
GGCUAGAACUAGUGGAUCCCCCGGCGCCCGGCGGCUCGAGCCCGGGUAAGUGUCAAUAGUCUGCAUGCCGCCGGGCGCCAUGCCUGCAGGUCGACUCUAGAAAACAUG,binding signal,PUM1 PUF domain R5-RQI,2.06 log2 enrichment (interaction score)
same,binding signal,PUM1 PUF domain R5-KAE,3.8 log2 enrichment (interaction score)
same,binding signal,PUM1 PUF domain R5-MPR,2.13 log2 enrichment (interaction score)
same,binding signal,PUM1 PUF domain R5-DKQ,5.31 log2 enrichment (interaction score)
same,binding signal,PUM1 PUF domain R5-FRC,3.83 log2 enrichment (interaction score)
same,binding signal,PUM1 PUF domain R5-KQD,2.75 log2 enrichment (interaction score)
GGCUAGAACUAGUGGAUCCCCCGGCGCCCGGCGGCUCGAGCCCGGGUAAGUGUAAAUUGUCUGCAUGCCGCCGGGCGCCAUGCCUGCAGGUCGACUCUAGAAAACAUG,binding signal,PUM1 PUF domain R1-SPR,1.48 log2 enrichment (interaction score)
same,binding signal,PUM1 PUF domain R1-RVT,4.35 log2 enrichment (interaction score)
same,binding signal,PUM1 PUF domain R1-KNS,3.86 log2 enrichment (interaction score)
GGCUAGAACUAGUGGAUCCCCCGGCGCCCGGCGGCUCGAGCCCGGGUAAGUCUAAAUAGUCUGCAUGCCGCCGGGCGCCAUGCCUGCAGGUCGACUCUAGAAAACAUG,binding signal,PUM1 PUF domain R7-EHG,5.15 log2 enrichment (interaction score)
GGCUAGAACUAGUGGAUCCCCCGGCGCCCGGCGGCUCGAGCCCGGGUAAGUGUAUAUAGUCUGCAUGCCGCCGGGCGCCAUGCCUGCAGGUCGACUCUAGAAAACAUG,binding signal,PUM1 PUF domain R4-PFK,6.46 log2 enrichment (interaction score)
same,binding signal,PUM1 PUF domain R4-APR,2.82 log2 enrichment (interaction score)
same,binding signal,PUM1 PUF domain R4-GNC,3.99 log2 enrichment (interaction score)
GGCUAGAACUAGUGGAUCCCCCGGCGCCCGGCGGCUCGAGCCCGGGUAAGUGUAAAUGGUCUGCAUGCCGCCGGGCGCCAUGCCUGCAGGUCGACUCUAGAAAACAUG,binding signal,PUM1 PUF domain R1-KDS,2.77 log2 enrichment (interaction score)
same,binding signal,PUM1 PUF domain R1-RVT,3.15 log2 enrichment (interaction score)
